# HIF-2a block = HIF-2a inhibition; 360,000 compounds, 0.72% hits; inhibition, % at 18.8 µM; 786-0 RCC cells HIF-2a reporter, luciferase luminescence, overnight;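 active = inhibition of the luminescence signal of 40% or more relative to plate controls, in a single-dose primary screen at 18.75 µM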
# CF NFkB block = cystic fibrosis NF-kB activation inhibition | KKLEB NF-kB-GFP reporter, PAF-induced, GFP fluorescence overnight | inhibition, % at 5 µM | 360,000 compounds, 0.86% hits;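 active = at least 50% inhibition at 5 µM, scaled per plate between neutral and stimulator controls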;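 note: PAF is a Pseudomonas aeruginosa culture filtrate used as stimulus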
# Shn3 inh set2 = Schnurri-3 reporter inhibition in Clone20 osteoblasts | Clone20 osteoblast Shn3 3'UTR firefly luciferase, 24 h | inhibition, % at 12.5 µM | 360,000 compounds, 0.52% hits;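 active = mean inhibition of at least 75% with every replicate also reaching 75%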
# KKLEB cytotox = counter-screen for CF NF-kB inhibitors: cytotoxicity. 360,000 compounds, 0.36% hits. activity change (cytotoxicity), % at 5 µM. KKLEB CF airway cells viability, ATPlite luminescence, overnight; hits give low values; cells stimulated with P. aeruginosa culture filtrate. AID 602141;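 active = corrected activity change at or below -50% at 5 µM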
# Peg3 prom inh = Peg3 promoter activity inhibition; HeLa PEG-Prom luciferase reporter, luminescence, overnight; inhibition, % at 20 µM; 360,000 compounds, 1.7% hits;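 active = inhibition of at least 50% at 20 µM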
# TRPM1 prom inh = MITF TRPM1 promoter inhibition in SK-MEL-5 cells; SK-MEL-5 TRPM1 promoter luciferase, 24 h; inhibition, % at 12.5 µM; 330,000 compounds, 0.83% hits; AID 488899;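 active = mean inhibition across replicates of 60% or more, whatever share of single replicates reaches that level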
# Hits are given with their value; - = inactive; . = not tested or not shown. An excerpt weighted towards active compounds, which were near 2.8% of everything screened.
SMILES,HIF-2a block,CF NFkB block,Shn3 inh set2,KKLEB cytotox,Peg3 prom inh,TRPM1 prom inh
COc1ccccc1-c1cccc([C@@H]2C[C@H]3[C@@H](CN2)CON3C)c1,-,-,-,-,-,-
O=C(N1CCCC1)C(F)(F)Oc1ccc(F)cc1,-,-,-,-,-,-
O=C(COc1ccc(Cl)cc1)N(Cc1ccccc1)c1nc(-c2ccccc2)cs1,-,-,-,-,55,-
O=C(Cc1ccccc1)N/N=C/c1ccc([N+](=O)[O-])s1,-,-,-,-,-,68
CCN(CC(O)Cn1c2ccccc2c2ccccc21)S(=O)(=O)c1ccc(C)cc1 (stereo not drawn),-,-,-,-,-,-
C#CCn1c(=NC(=O)c2cc(-c3cccs3)nc3ccccc23)sc2cc(S(N)(=O)=O)ccc21,-,-,-,-56,-,-
N#CC(=C1C=CC(=NO)C(Cl)=C1)c1ccc(Cl)cc1,-,53.2,-,-,-,-
CCCCOc1ccc(C(=O)N/N=C/c2ccc(OCCN3CCCCC3)c(OC)c2)cc1,-,-,-,-,65,-
Cc1ccc(S(=O)(=O)N[C@@H](Cc2ccccc2)C(=O)CCl)cc1,-,72.1,-,-,101.2,-
O=C(CSc1nc2ccc(NC(=O)CSc3nnnn3-c3ccccc3)cc2s1)Nc1ccccc1,-,61,-,-65,-,-
C[C@H](CO)N1C[C@H](C)[C@@H](CN(C)S(=O)(=O)c2cccs2)Oc2ccc(NC(=O)Nc3ccc(C(F)(F)F)cc3)cc2C1=O,-,-,-,-,-,-
COc1ccc(NC(=O)CON=CC(=O)Nc2ccc(C)cc2)c(OC)c1,-,-,-,-,-,-
COc1cc(/C=C2/SC(=S)N(CCC(=O)N3CCN(C)CC3)C2=O)cc(OC)c1OC,-,-,-,-,53,.
Cc1ccccc1-c1csc(C(O)c2ccc(F)c(F)c2)n1 (stereo not drawn),-,-,-,-,-,.
NC(=S)NN=Cc1nccc2c(N)cccc12,-,-,86,-,-,.
COc1cccc(C(=O)N2CCC(C(=O)NCc3ccco3)CC2)c1,-,-,-,-,-,-
O=C(CNC(=O)c1ccco1)NNC(=O)c1cccc(Cl)c1,-,-,-,-,-,-
Cc1cccc(C(=O)NC2CCN(CC(=O)NCc3ccccc3F)CC2)c1,-,-,-,-,-,-
CCCCNC(=O)c1cn(C)c2ccc(S(=O)(=O)N3CC(C)CC(C)C3)cc2c1=O (stereo not drawn),-,-,-,-,-,-
COc1ccc2nc(N=Nc3ccc(N(C)C)cc3)sc2c1,-,-,-,-74,-,-
O=C(CSc1nnc(Nc2ccccc2)s1)NN1C(=O)NC2(CCCCC2)C1=O,-,-,-,-,-,-
CN(C)c1ccc(/C=C/c2ccc3ccccc3[n+]2C)cc1,-,-,-,-,-,87.8
N/C(=N\OC(=O)c1ccc(Cl)cc1Cl)c1ccc(Cl)cc1,-,-,-,-,-,-
O=c1[nH]c(=O)n2c(c1-c1ccccc1)OC(CBr)C2 (stereo not drawn),-,-,-,-,-,.
COc1ccc(N(C(=O)c2ccco2)C(C(=O)NC2CCCCC2)c2cccs2)cc1OC (stereo not drawn),-,-,-,-,-,-
SMILES,HIF-2a block,CF NFkB block,Shn3 inh set2,KKLEB cytotox,Peg3 prom inh,TRPM1 prom inh
Cc1ccccc1COc1cccc(/C=N/NC(=O)c2nnn(-c3nonc3N)c2C)c1,-,-,-,-,74,-
CN1\C(=C/C=C/C=C/C=[N+](C)C)C(C)(C)c2ccccc21,-,-,89,-,-,-
CC1CCCC12NC(=O)NC2=O (stereo not drawn),-,-,-,-,-,-
OC(COc1ccc(C2C=CCC2)cc1)CN1CCCCC1 (stereo not drawn),-,-,-,-,-,-
O=C(OCc1ccccc1)c1ccc(NCc2cc(O)ccc2O)cc1,78,81,99,-56,92,81
Cc1c(CCOC(=O)CC23CC4CC(CC(C4)C2)C3)sc[n+]1CC(=O)c1ccccc1,-,-,-,-,62,-

# Screens as filed in PubChem BioAssay.
